# Source: the supplement of paper PMC8728848
# Only a selection was taken, and the strongest signals are over-represented in it overall.
# B1: Epa19 (Candida glabrata) (protein)
# chain: MGSSHHHHHHSSGLVPRGSHMASSKDPTRFPIGCSPQVLKTQPGLAVKLYSYGHPVPGCSYITYQYPDFPRSGYKKERKLADITGVNGKIDIDLKPNDPCRVLTGHLPSNYNYPDTLTYTNFTMILYGYFQPKVTGYHTFNLEADDLLFMNLGAGNAFDCCKAESTLDNFGNYQSYSLWGSDYAKANITVFLVSGVYYPIRLFYVNRDNNAVIDFSFTTEFDKEKVHDFTSYFFSASDGEQCPGSV
# Legend:
# Experiment in all cases: glycan array binding signal (z-score within array); higher = stronger binding
# Details in all cases: glycan notation: IUPAC condensed, linker removed
# [1] = biological target: GalNAc(b1-3)Gal(a1-4)Gal(b1-4)GlcNAc
# Outline: (§1)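 Glycan array binding is given as a within-array Z-score, which can be read as non-binding when negative. The arrays, 3228 of them, came from the Consortium for Functional Glycomics database and were retained only where the protein sequence was available. Z-scores were averaged across arrays of the same protein sequence at different concentrations or buffers and across linkers.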
# [2] = biological target: GalNAc(b1-3)Gal(a1-6)Gal(b1-4)Glc
# Outline: as §1
# [3] = biological target: Glc(a1-4)Glc(a1-4)Glc(a1-4)Glc
# Outline: as §1
# [4] = biological target: GlcNAc(a1-4)Gal(b1-4)GlcNAc(b1-3)Gal(b1-4)GlcNAc(b1-3)Gal(b1-4)GlcNAc
# Outline: as §1
# GlcNAc(b1-3)Gal = biological target: GlcNAc(b1-3)Gal
# Outline: as §1
# GlcNAc(b1-3)Gal(b1-4)Glc = biological target: GlcNAc(b1-3)Gal(b1-4)Glc
# Outline: as §1
# [5] = biological target: GlcNAc(b1-3)Gal(b1-4)GlcNAc
# Outline: as §1
# [6] = biological target: GlcNAc(b1-3)Gal(b1-4)GlcNAc(b1-3)Gal(b1-4)GlcNAc(b1-2)[GlcNAc(b1-3)Gal(b1-4)GlcNAc(b1-3)Gal(b1-4)GlcNAc(b1-6)]Man(a1-6)[GlcNAc(b1-3)Gal(b1-4)GlcNAc(b1-3)Gal(b1-4)GlcNAc(b1-2)Man(a1-3)]Man(b1-4)GlcNAc(b1-4)[Fuc(a1-6)]GlcNAc
# Outline: as §1
# [7] = biological target: GlcNAc(b1-3)Gal(b1-4)GlcNAc(b1-3)Gal(b1-4)GlcNAc(b1-3)Gal(b1-4)GlcNAc(b1-2)[GlcNAc(b1-3)Gal(b1-4)GlcNAc(b1-3)Gal(b1-4)GlcNAc(b1-3)Gal(b1-4)GlcNAc(b1-6)]Man(a1-6)[GlcNAc(b1-3)Gal(b1-4)GlcNAc(b1-3)Gal(b1-4)GlcNAc(b1-3)Gal(b1-4)GlcNAc(b1-2)Man(a1-3)]Man(b1-4)GlcNAc(b1-4)[Fuc(a1-6)]GlcNAc
# Outline: as §1
# [8] = biological target: GlcNAc(b1-3)Gal(b1-4)GlcNAc(b1-3)Gal(b1-4)GlcNAc(b1-3)Gal(b1-4)GlcNAc(b1-3)Gal(b1-4)GlcNAc(b1-2)[GlcNAc(b1-3)Gal(b1-4)GlcNAc(b1-3)Gal(b1-4)GlcNAc(b1-3)Gal(b1-4)GlcNAc(b1-3)Gal(b1-4)GlcNAc(b1-6)]Man(a1-6)[GlcNAc(b1-3)Gal(b1-4)GlcNAc(b1-3)Gal(b1-4)GlcNAc(b1-3)Gal(b1-4)GlcNAc(b1-3)Gal(b1-4)GlcNAc(b1-2)Man(a1-3)]Man(b1-4)GlcNAc(b1-4)[Fuc(a1-6)]GlcNAc
# Outline: as §1
# [9] = biological target: GlcNAc(b1-4)GlcNAc(b1-4)GlcNAc
# Outline: as §1
# [10] = biological target: GlcNAc(b1-6)Gal(b1-4)GlcNAc
# Outline: as §1
# Kdn(a2-6)Gal(b1-4)GlcNAc = biological target: Kdn(a2-6)Gal(b1-4)GlcNAc
# Outline: as §1
# [11] = biological target: Man(a1-2)Man(a1-6)[Man(a1-3)]Man(a1-6)[Man(a1-2)Man(a1-2)Man(a1-3)]Man(b1-4)GlcNAc(b1-4)GlcNAc
# Outline: as §1
# Man(a1-6)Man = biological target: Man(a1-6)Man
# Outline: as §1
# [12] = biological target: Neu5Ac(a2-3)Gal(b1-3)GlcNAc(b1-2)Man
# Outline: as §1
# [13] = biological target: Neu5Ac(a2-3)Gal(b1-3)[GlcNAc(b1-6)]GalNAc
# Outline: as §1
# [14] = biological target: Neu5Ac(a2-3)Gal(b1-3)[Neu5Ac(a2-6)]GlcNAc(b1-3)[Fuc(a1-3)[Gal(b1-4)]GlcNAc(b1-6)]Gal(b1-4)Glc
# Outline: as §1
# [15] = biological target: Neu5Ac(a2-3)Gal(b1-3)]Neu5Ac(a2-3)Gal(b1-4)]GlcNAc
# Outline: as §1
# [16] = biological target: Neu5Ac(a2-3)Gal(b1-4)GlcNAc(b1-3)Gal(b1-4)GlcNAc(b1-3)Gal(b1-4)GlcNAc
# Outline: as §1
# [17] = biological target: Neu5Ac(a2-3)Gal(b1-4)GlcNAc(b1-3)Gal(b1-4)[Fuc(a1-3)]GlcNAc
# Outline: as §1
# [18] = biological target: Neu5Ac(a2-3)Gal(b1-4)[Fuc(a1-3)]GlcNAc(b1-3)GalNAc
# Outline: as §1
# [19] = biological target: Neu5Ac(a2-3)[GalNAc(b1-4)]Gal(b1-4)Glc
# Outline: as §1
# Neu5Ac(a2-6)Gal(b1-4)Glc = biological target: Neu5Ac(a2-6)Gal(b1-4)Glc
# Outline: as §1
# [20] = biological target: Neu5Ac(a2-6)Gal(b1-4)GlcNAc
# Outline: as §1
# [21] = biological target: Neu5Ac(a2-6)Gal(b1-4)GlcNAc(b1-3)Gal(b1-4)GlcNAc
# Outline: as §1
# [22] = biological target: Neu5Ac(a2-6)Gal(b1-4)GlcNAc(b1-3)Gal(b1-4)GlcNAc(b1-3)Gal(b1-4)GlcNAc(b1-2)Man(a1-3)[Neu5Ac(a2-6)Gal(b1-4)GlcNAc(b1-3)Gal(b1-4)GlcNAc(b1-3)Gal(b1-4)GlcNAc(b1-2)Man(a1-6)]GalNAc
# Outline: as §1
# Neu5Ac(a2-6)GalNAc = biological target: Neu5Ac(a2-6)GalNAc
# Outline: as §1
# [23] = biological target: Neu5Ac(a2-8)Neu5Ac(a2-8)Neu5Ac(a2-8)Neu5Ac(a2-3)[GalNAc(b1-4)]Gal(b1-4)Glc
# Outline: as §1
# Neu5Ac(b2-6)GalNAc = biological target: Neu5Ac(b2-6)GalNAc
# Outline: as §1
# [24] = biological target: Neu5Gc(a2-3)Gal(b1-4)GlcNAc(b1-3)Gal(b1-4)GlcNAc(b1-2)Man(a1-3)[Neu5Gc(a2-3)Gal(b1-4)GlcNAc(b1-3)Gal(b1-4)GlcNAc(b1-2)Man(a1-6)]Man(b1-4)GlcNAc(b1-4)GlcNAc
# Outline: as §1
# [25] = biological target: Neu5Gc(a2-8)Neu5Gc(a2-3)Gal(b1-4)GlcNAc
# Outline: as §1
binder,measurement,setting,value
B1,glycan array binding signal (z-score),[1],-0.192
same,glycan array binding signal (z-score),[2],-0.525
same,glycan array binding signal (z-score),[3],0.084
same,glycan array binding signal (z-score),[4],-0.551
same,glycan array binding signal (z-score),GlcNAc(b1-3)Gal,-1.24
same,glycan array binding signal (z-score),GlcNAc(b1-3)Gal(b1-4)Glc,-0.077
same,glycan array binding signal (z-score),[5],-0.29
same,glycan array binding signal (z-score),[6],3.06
same,glycan array binding signal (z-score),[7],2.24
same,glycan array binding signal (z-score),[8],2.39
same,glycan array binding signal (z-score),[9],-0.295
same,glycan array binding signal (z-score),[10],0.368
same,glycan array binding signal (z-score),Kdn(a2-6)Gal(b1-4)GlcNAc,-0.099
same,glycan array binding signal (z-score),[11],-0.373
same,glycan array binding signal (z-score),Man(a1-6)Man,0.479
same,glycan array binding signal (z-score),[12],-1.47
same,glycan array binding signal (z-score),[13],-0.681
same,glycan array binding signal (z-score),[14],-0.06
same,glycan array binding signal (z-score),[15],1.09
same,glycan array binding signal (z-score),[16],0.026
same,glycan array binding signal (z-score),[17],-0.678
same,glycan array binding signal (z-score),[18],3.04
same,glycan array binding signal (z-score),[19],0.603
same,glycan array binding signal (z-score),Neu5Ac(a2-6)Gal(b1-4)Glc,-0.768
same,glycan array binding signal (z-score),[20],-0.869
same,glycan array binding signal (z-score),[21],-1.3
same,glycan array binding signal (z-score),[22],3.53
same,glycan array binding signal (z-score),Neu5Ac(a2-6)GalNAc,-0.465
same,glycan array binding signal (z-score),[23],-0.059
same,glycan array binding signal (z-score),Neu5Ac(b2-6)GalNAc,-0.238
same,glycan array binding signal (z-score),[24],-0.264
same,glycan array binding signal (z-score),[25],-0.386
